TLR4-MyD88 BLA: inhibitors of TLR4-MyD88 association in cells, primary screen, cell-based, HeLa CL3-4, BLA complementation, FRET ratio; Toll-like receptor 4 (Homo sapiens) + Myeloid differentiation primary response protein …; HeLa CL3-4 TLR4/MyD88 BLA complementation; inhibition, % at 8.4 µM; 200,000 compounds, 0.18% hits; AID 861, 2007; in the data active = inhibition above about 25%
NOD2-RIPK2 inh: NOD2-RIPK2 binding disruptors in cells, primary screen, fluorescence, CHO cells, BLA complementation. Receptor-interacting serine/threonine-protein kinase 2 (Homo sapiens), O43353. CCF4 ratio. inhibition, % at 4.98 µM. 360,000 compounds, 0.38% hits; in the data active = inhibition above about 21%
Target sequence (O43353 whole entry, looked up): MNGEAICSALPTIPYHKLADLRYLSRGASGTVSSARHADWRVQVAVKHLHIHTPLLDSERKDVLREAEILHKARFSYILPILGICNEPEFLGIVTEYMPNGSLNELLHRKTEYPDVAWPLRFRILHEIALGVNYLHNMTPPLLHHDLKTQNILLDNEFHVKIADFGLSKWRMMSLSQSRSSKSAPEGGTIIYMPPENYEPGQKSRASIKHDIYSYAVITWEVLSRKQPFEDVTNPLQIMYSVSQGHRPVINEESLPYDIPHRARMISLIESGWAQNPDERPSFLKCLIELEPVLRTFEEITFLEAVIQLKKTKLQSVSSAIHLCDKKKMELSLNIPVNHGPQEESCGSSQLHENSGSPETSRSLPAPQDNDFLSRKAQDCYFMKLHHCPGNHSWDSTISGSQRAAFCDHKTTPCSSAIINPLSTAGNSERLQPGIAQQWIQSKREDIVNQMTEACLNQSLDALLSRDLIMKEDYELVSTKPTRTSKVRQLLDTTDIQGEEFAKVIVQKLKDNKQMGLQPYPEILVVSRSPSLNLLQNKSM
ABHD5 PLIN5 PPI: ABHD5-PLIN5 interaction inhibitors, primary screen, cell lysate, split luciferase complementation, luminescence. Perilipin-5 (Homo sapiens) + 1-acylglycerol-3-phosphate O-acyltransferase ABHD5 (Homo …. Split G. princeps luciferase complementation, 4 h. inhibition, % at 4 µM. 360,000 compounds, 0.78% hits. AID 602281, 2012;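 active = inhibition above the mean inhibition across every tested compound plus 3 SD, cut at about 22% in these data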
TLR9-MyD88 block: inhibitors of TLR9-MyD88 association in cells, primary screen, cell-based, CHO, BLA complementation, fluorescence | CCF4 FRET ratio | inhibition, % at 4.98 µM | 340,000 compounds, 0.21% hits | AID 504734, 2011;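 active = inhibition above the mean over all tested compounds plus 3 SD, cut at about 21% in these data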
Numbers stand for hits; . = inactive; / = no result shown; ! = a repeat was not active. Hits are enriched below; roughly 1.2% of the tested compounds scored in any of these assays.

SMILES	TLR4-MyD88 BLA	NOD2-RIPK2 inh	ABHD5 PLIN5 PPI	TLR9-MyD88 block
CCO[C@H]1OC(C(=O)N2CCN(Cc3ccc4c(c3)OCO4)CC2)=C[C@@H](c2cn(C(C)=O)c3ccccc23)[C@@H]1CCCO	.	.	.	.
CC(=O)O[C@@H]1[C@@]2(C)O[C@H]2CC[C@]23O[C@H]2[C@H](OC3=O)C2=C(C)C(=O)O[C@@]21O	.	.	23	.
CCC(=O)N1CCN(c2ccc(NC(=O)COc3ccccc3[N+](=O)[O-])cc2)CC1	.	.	.	.
O=C(O)COc1ccccc1C(Nc1cccnc1)c1cc(Cl)c2cccnc2c1O (stereo not drawn)	.	.	25.9	/
NC(=S)N=Nc1c(O)cc(O)c2[nH]c(=O)ccc12	/	.	29.4	.
O=C(NN=Cc1cc(Cl)ccc1[N+](=O)[O-])c1ccco1	/	.	.	.
Clc1ccc2c(c1)C(N1CCNCC1)Cc1ccccc1S2 (stereo not drawn)	.	.	32.8	.
CC(C)(C)C(=O)Cn1ncc(N2CCOCC2)c(Cl)c1=O	/	.	.	.
COC(=O)c1ccc(-c2nc(O)c(C)s2)cc1	.	.	.	.
O=C(/C=C/c1ccc2ccccc2c1)c1ccoc1	.	.	24.5	.
O=C(N/N=C/C=C/c1ccccc1)C(O)c1ccccc1 (stereo not drawn)	.	.	.	.
COc1ccc(C(=O)/C=C/c2ccccc2F)c(OC(=O)c2ccc([N+](=O)[O-])cc2)c1	.	.	27.9	.
Cc1ccc(NC(=O)c2ccc(Cl)c(N3C(=O)C=CC3=O)c2)cc1	.	50.6	38.9	.
O=C(NCc1ccccc1)C(c1cc2ccccc2o1)n1c(=O)c(-c2ccccc2)nc2ccccc21 (stereo not drawn)	/	.	.	/
Clc1ccc2nc(-c3ccco3)c(Cc3ccsc3)n2c1	/	.	49.1	/
Cc1ccc2c(c1)/C(=C/c1ccccc1)C(=O)N2	/	.	23.1	.
Cc1ccc(-c2ccc(C(=O)NCc3ccc(Cl)cc3)o2)c2ccccc12	.	.	22.4	.
Cc1ccc(C)c2sc(NC(=O)c3ccc(N4C(=O)CCC4=O)cc3)nc12	.	.	.	.
C/C(=N\NC(=O)COc1ccc([N+](=O)[O-])cc1)c1ccco1	/	.	.	.
COc1ccccc1Cc1c(-c2ccco2)nc2ccc(Cl)cn12	/	.	27.4	/
CC(=O)c1sc(N/N=C\c2c(O)ccc3ccccc23)nc1C	/	.	.	.
O=C(NCc1ccco1)c1cccc2c1C(=O)c1ccc(N3CCC(N4CCCCC4)CC3)cc1S2(=O)=O	/	.	.	.
Cc1ccccc1-c1ccc(C(=O)NCc2ccccc2)o1	.	.	.	.
Cc1cc2oc(=O)cc(CN3CCCCC3)c2cc1O	/	.	.	.
Cc1cccn2c(=O)c3cc(C#N)c(=NC(=O)c4ccccc4)n(Cc4ccco4)c3nc12	/	.	45.9!	.
SMILES	TLR4-MyD88 BLA	NOD2-RIPK2 inh	ABHD5 PLIN5 PPI	TLR9-MyD88 block
COc1ccc2c(c1)CC(N1CCN(C)CC1)c1cc(OC)ccc1S2 (stereo not drawn)	/	.	.	.
COc1cccc(C(=O)/C=C/c2ccc(SC)cc2)c1	.	.	22.7	.
S=c1[nH]nc(-c2cc(-c3ccccc3)n[nH]2)n1/N=C/C(Br)=C/c1ccccc1	/	.	26.1	/
CCC(/C=C1\Sc2ccc(OC)cc2N1CCO)=C\c1sc2ccc(OC)cc2[n+]1CCO	.	.	43.4	.
COc1ccccc1Cc1c(-c2ccco2)nc2ccc(Br)cn12	/	.	42.0	/
Cc1c(N2C(=O)/C(=C\c3ccc(N(C)C)cc3)N(C)C2=S)c(=O)n(-c2ccccc2)n1C	.	.	22	.
CCN(Cc1ccncc1)C(=O)c1ccc(Br)o1	/	.	.	.
COC(=O)C[C@@H]1C[C@H]2c3cc(NS(C)(=O)=O)ccc3O[C@H]2[C@H](CO)O1	/	.	.	.
CC(O)(c1ccc(F)c(F)c1)c1nc(-c2ccoc2)cs1 (stereo not drawn)	/	.	22.2	/
Cc1cc2nc(-c3ccco3)c(Cc3ccccc3C(F)(F)F)n2c(C)c1Br	/	.	39.8	/
Cc1ccnc(N=O)c1	/	.	.	.
CCOC(=O)C1=C(CSc2nc(CC)c(C)cc2C#N)OC(N)=C(C#N)C1c1ccccc1 (stereo not drawn)	.	.	.	.
Cc1ccc(CNC(=O)C2c3ccccc3C(=O)N3CCc4ccccc4C23)o1 (stereo not drawn)	.	.	22.4	.
O=C(NCCC1=CCCCC1)C(=O)NCC(c1ccco1)N1CCN(c2ccccc2F)CC1 (stereo not drawn)	.	.	.	.
CC(=O)NC(Cc1ccccc1)C(=O)N1CCN(C(=O)c2ccco2)CC1 (stereo not drawn)	.	.	.	.
O=C(O)c1cccc2c1C(=O)c1ccccc1C2=O	.	.	.	.
CCOc1ccc2[nH]c(=O)c(CN(Cc3ccco3)C(=O)c3cccc(F)c3)cc2c1	.	.	.	.
COc1ccc(S(=O)Cc2ccc(C(=O)N3CCN(c4cccc(C)c4C)CC3)o2)cc1 (stereo not drawn)	/	.	.	.
Cc1cccc(C(=O)N=c2c(C#N)cc3c(=O)n4cccc(C)c4nc3n2Cc2ccco2)c1	.	.	50.5!	.
O=C(COC(=O)Cc1n[nH]c(=O)c2ccccc12)Nc1ccc(Cl)cc1F	.	.	.	.
CSc1ccc(/C=C/C(=O)c2ccc(NC(=O)C(C)C)cc2)cc1	.	.	22.7	.
CC[n+]1c(/C=C/N(C)c2ccccc2)n(-c2ccccc2)c2ccc(-c3nc4ccccc4s3)cc21	/	31.4	36.4	.
COC1(OC)C(/C=C/c2ccc(C)cc2)C(C#N)(C#N)C1(OC)OC (stereo not drawn)	.	.	22.0	.
OCCN1CCN(CCCN2c3ccccc3Sc3ccc(Cl)cc32)CC1	.	.	.	.
C[C@H](O)[C@@H]1C(=O)N2CCc3c([nH]c4ccccc34)[C@@H]2C[C@@H]1N(C)S(=O)(=O)c1ccccc1	/	.	.	.
SMILES	TLR4-MyD88 BLA	NOD2-RIPK2 inh	ABHD5 PLIN5 PPI	TLR9-MyD88 block
CC(C)(C)c1ccc(C(=O)OCC(=O)Nc2cccc(S(=O)(=O)NC3=NCCC3)c2)cc1	/	.	.	.
O=c1oc2cc(O)ccc2cc1S(=O)(=O)c1ccccc1	/	.	.	.
COc1ccc(C(=O)C(C)OC(=O)CCN2C(=O)C3CC=CCC3C2=O)cc1 (stereo not drawn)	/	.	.	.
O=c1[nH]c2ccccc2c(O)c1O	.	.	98.3	.
CC(C)[C@@H](C(=O)NC1CCCC1)N1C(=O)N2CCc3c([nH]c4ccccc34)[C@@]2(C)C1=O	/	.	.	.
COc1ccc(Nc2cccccc2=O)cc1	.	.	.	.
COc1ccc(C(NC(=O)/C=C\c2ccco2)c2ccc(OC)c(OC)c2)cc1 (stereo not drawn)	.	.	22.2	.
CC(C)[C@H](NS(=O)(=O)c1ccccc1)C(=O)Nc1nccs1	/	.	.	/
CCC(C)Sc1cc(-c2nc3ccc(C)cn3c2NCc2ccccc2)ccc1OC (stereo not drawn)	/	27.2!	.	.
CSc1ncc(Cl)c(C(=O)Nc2cccc(C)c2)n1	.	.	.	.
CCOC(=O)N1CCC(NC(=O)CN(c2ccc(C(C)C)cc2)S(=O)(=O)c2c(C)nn(C)c2C)CC1	/	.	.	.
Clc1ccc2nc(-c3ccccc3)c(Cc3ccsc3)n2c1	/	.	.	/

Source: PubChem
